Assay results reported in PubChem BioAssay (NCI).
The panel holds about 79,000 compounds, 15% with a hit somewhere; the sample as a whole holds those more often. Cut-off read from the data, not from the text of the source: active = growth inhibition above about 70%; inactive = the rest.

What was measured:
[1] = NCI Yeast Anticancer Drug Screen. Data for the rad50 strain (AID 155);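 note: 0% = growth of vehicle-only cultures of the same strain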; settings: S. cerevisiae rad50 strain growth inhibition; at 50.0 µM; hits give high values
Summary of the method: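 Growth of the mutant yeast was measured after compound exposure and referenced to vehicle-treated cultures.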

[2] = NCI Yeast Anticancer Drug Screen. Data for the mec2-1 strain (AID 157); settings: S. cerevisiae mec2-1 strain, at 50.0 µM, hits give high values
Summary of the method: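 Test agents were screened against the mec2-1 yeast strain, with defined DNA repair or cell cycle alteration. Growth was scored as inhibition against vehicle-only controls.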

[3] = NCI Yeast Anticancer Drug Screen. Data for the sgs1 mgt1 strain (AID 161);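 note: 0% = growth of cultures given vehicle only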; settings: S. cerevisiae sgs1 mgt1 strain, at 50.0 µM, hits give high values
Summary of the method: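 Inhibition of yeast growth, normalised to vehicle-treated controls, is reported for a strain bearing genetic alterations in DNA damage repair.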

[4] = NCI Yeast Anticancer Drug Screen. Data for the cln2 rad14 strain (AID 165);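 note: 0% = growth equal to vehicle treated cultures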; settings: S. cerevisiae cln2 rad14 strain, at 50.0 µM, hits give high values
Summary of the method: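 Growth of compound-exposed yeast (cln2 rad14 genotype) measured and expressed as inhibition relative to vehicle.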

[5] = NCI Yeast Anticancer Drug Screen. Data for the bub3 strain (AID 167); settings: S. cerevisiae bub3 mutant strain, at 50.0 µM, hits give high values
Summary of the method: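 Whole-cell yeast assay. The mutant strain was incubated with compounds, and growth inhibition was determined by comparison with vehicle-treated cells.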

[6] = NCI Yeast Anticancer Drug Screen. Data for the mlh1 rad18 strain (AID 175); settings: S. cerevisiae mlh1 rad18 strain growth inhibition; at 50.0 µM; hits give high values
Summary of the method: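 In this whole-cell yeast screen, a strain with altered DNA damage repair is challenged with compound, and its growth is measured against matched vehicle-treated controls.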

Measured: growth inhibition

CC(=O)/C(=C/n1c(=S)sc2ccccc21)C(=O)Nc1ccc([N+](=O)[O-])cc1
inactive: [1] 6.4% | [2] 4.55% | [3] -2.45% | [4] -15.8% | [5] -19.8% | [6] -8.7%

OCCNc1ncnc2ccccc12
inactive: [1] -16.6% | [2] -1.7% | [3] 4.35% | [4] -4.7% | [5] 6.15% | [6] -18.9%

COc1cc(OC)c(C2CC(C)(O)Oc3cc4c(cc32)OCO4)c(OC)c1 (stereo not drawn)
inactive: [1] 17.4% | [2] 3.8% | [3] 26.9% | [4] 3.9% | [5] 22.1% | [6] 11.8%

CC(C)S(=O)(=O)/C=C(\I)c1ccccc1
inactive: [1] 3.7% | [2] 8.7% | [3] -11.2% | [4] 6.9% | [5] 33.2% | [6] -11.4%

O=c1[nH]c2cc([N+](=O)[O-])ccc2nc1/C(=N/Nc1ccccc1)C(O)c1ccc(C(O)/C(=N\Nc2ccccc2)c2cnc3cc([N+](=O)[O-])ccc3n2)cc1 (stereo not drawn)
inactive: [1] -4.05% | [2] -23.9% | [3] -11.4% | [4] 5.25% | [5] -6.45% | [6] -4.3%

COc1c(O)cc2oc(-c3ccc(O)cc3)cc(=O)c2c1O
inactive: [1] 11% | [2] -5.7% | [3] 29.8% | [4] 10.8% | [5] 16.2% | [6] -0.05%

C/C(=N\Nc1ccc([N+](=O)[O-])cc1)C(=O)N(C)Nc1ccccc1
inactive: [1] -6% | [2] -54.2% | [3] -38% | [4] -5.7% | [5] -59.7% | [6] -5.4%

COCC(=O)c1ccccc1
inactive: [1] 14.3% | [2] 1.7% | [3] 5.3% | [4] 6% | [5] -0.65% | [6] 32.9%

C1=C(N2CCOCC2)CCC(N2CCOCC2)=C1
inactive: [1] -2.85% | [2] 21.9% | [3] 20.8% | [4] 41.9% | [5] -8.65% | [6] -12.2%

CN(Cc1ccccc1)C(=O)c1ccc(Cl)cc1
inactive: [1] -1.35% | [2] 3.75% | [3] 6.25% | [4] 0.6% | [5] 1.25% | [6] -0.1%

COc1ccc(Cc2cc(OC)c(OC)c(OC)c2)cc1O
inactive: [1] 2.2% | [2] 11.4% | [3] -16.4% | [4] -22.1% | [5] 19.9% | [6] -21.2%

O=c1c2cccnc2cc(-c2ccccc2)n1CCO
inactive: [1] -27.5% | [2] -12.3% | [3] -16.2% | [4] 4.55% | [5] 3.3% | [6] -4.15%

O=CNCCNC=O
inactive: [1] 0.05% | [2] -2.25% | [3] -15% | [4] -12.7% | [5] 0.65% | [6] -1.85%

C=CC1CNCCC1CC(=O)OCC (stereo not drawn)
inactive: [1] -16.6% | [2] -5.55% | [3] 3% | [4] -12.4% | [5] 4.45% | [6] -24.4%

CC(=O)CCn1ncc(Cl)c(Cl)c1=O
inactive: [1] 1.4% | [2] -18.3% | [3] 3.6% | [4] 7.7% | [5] 1.15% | [6] 4.3%

CC(C1CCCC1=O)C1CCCC1=O (stereo not drawn)
inactive: [1] -1.1% | [2] -17.8% | [3] -5.05% | [4] 5.35% | [5] -11.9% | [6] -10.4%

Clc1nc(C(Cl)Cl)nc2ccccc12
inactive: [1] 9.65% | [2] 10.8% | [3] 14.2% | [4] 2.9% | [5] 16.1% | [6] 12.4%

Cc1cc2c(cc1Cl)SC(NNc1cnc3ccccc3n1)=NS2(=O)=O
inactive: [1] 23.3% | [2] 21.6% | [3] 35.7% | [4] 20.2% | [5] 19.1% | [6] 4.8%

CC(=O)NCCCCN(CCCNC(C)=O)C(=O)CNS(=O)(=O)c1cccc2c(N(C)C)cccc12
inactive: [1] -11.2% | [2] -17.1% | [3] 16.2% | [4] 2% | [5] 17.6% | [6] -8.65%

Cc1ccc(S(=O)(=O)c2cc3ccccc3oc2=O)cc1
inactive: [1] -1.25% | [2] 1% | [3] -8.2% | [4] -40% | [5] -11.2% | [6] -9.65%

CC1(C)N=C(N)N=C(N)N1c1ccc(C(F)(F)F)cc1
inactive: [1] 4.15% | [2] 10.1% | [3] 7.85% | [4] -0.5% | [5] 49% | [6] 29.4%

O=C(O)/C(Cc1ccnc2ccccc12)=N\O
inactive: [1] -1.35% | [2] 2.7% | [3] -15.4% | [4] -0.05% | [5] -22.7% | [6] 0.4%

CCc1nnnn1-c1ccc(Br)cc1
inactive: [1] 8.8% | [2] 38.5% | [3] 13.7% | [4] 9.8% | [5] 40.2% | [6] 18.5%

O=C(OCc1ccccc1)c1ccccc1O
inactive: [1] 39.1% | [2] 16.1% | [3] 46.1% | [4] -16.1% | [5] 22.8% | [6] 57.5%

COc1cc(NCc2ccc3c(c2)OCO3)c([N+](=O)[O-])cc1OC
inactive: [1] 5.15% | [2] 11.3% | [3] 6.6% | [4] -8.6% | [5] 4.3% | [6] -15.7%

COC(=O)/C=C/C(=O)N1CC(C)N(C(=O)/C=C/C(=O)OC)CC1C (stereo not drawn)
inactive: [1] -8.45% | [2] -3.55% | [3] -9.2% | [4] 37.4% | [5] 1.45% | [6] -14.4%

OC1(C#CC2(O)CCCC2)CCCC1
inactive: [1] -8.9% | [2] -11.9% | [3] 15.4% | [4] -8.05% | [5] -1.2% | [6] 23.9%

O=C(CC(=O)Nc1ccccc1)NNC(Sc1ccccc1)c1cc(N=Nc2ccc(Br)cc2)ccc1O (stereo not drawn)
inactive: [1] 4.6% | [2] 14.1% | [3] 11.2% | [4] -10% | [5] -2.9% | [6] -4.7%

Cc1ccc(C(=O)c2ccccc2C(=O)O)cc1C(=O)O
inactive: [1] 8.9% | [2] 11.1% | [3] 1.15% | [4] 2.7% | [5] 10.2% | [6] -7.05%

COc1ccc(Cl)cc1NC(=O)Nc1ccc(S(N)(=O)=O)cc1
inactive: [1] 9.7% | [2] 8% | [3] 4.85% | [4] 18.1% | [5] 19.1% | [6] 9.65%

O=[N+]([O-])c1ccc(N=C(Nc2ccc([N+](=O)[O-])cc2)c2ccccc2)cc1
inactive: [1] 12.1% | [2] -16.2% | [3] -1.6% | [4] -33.6% | [5] -12.6% | [6] -14.5%

CN1c2ccccc2N(C(=O)c2ccc([N+](=O)[O-])cc2)C(CC(=O)O)c2cccn21 (stereo not drawn)
inactive: [1] 2.6% | [2] -30.9% | [3] -15.8% | [4] 4.6% | [5] -16.3% | [6] 3%

COC(=O)CCc1ccc(NC(=O)OC)cc1
inactive: [1] -1.4% | [2] 20.3% | [3] 10.9% | [4] 11.2% | [5] 14.8% | [6] -4.7%

COc1cccc(/C=C/C(=O)c2sc(C(N)=S)nc2C)c1O
inactive: [1] 14.2% | [2] 1.7% | [3] 5.2% | [4] 25.9% | [5] -3.75% | [6] 7.6%

CS1(C)=NC(=O)c2cc([N+](=O)[O-])ccc2N=1
inactive: [1] 12.2% | [2] 19.4% | [3] 10.4% | [4] -25.2% | [5] 11.8% | [6] 12.8%

COC(=O)CCc1cc(=O)oc2c3c(cc(OC)c12)OC1OC(=O)CC31 (stereo not drawn)
inactive: [1] -24% | [2] -22.3% | [3] -19.1% | [4] 6.4% | [5] -20.1% | [6] -7.25%

N#CC1(Nc2ccc(Cl)cc2)CCCC1
inactive: [1] 5.6% | [2] 2.4% | [3] -6.5% | [4] -15.6% | [5] 13.8% | [6] 3.1%

c1ccc(-c2nnc(SCc3nc4ccccc4[nH]3)o2)cc1
inactive: [1] 5.65% | [2] 9.75% | [3] 29.8% | [4] 36.3% | [5] 20.4% | [6] 52%
